Source: PubChem (National Center for Advancing Translational Sciences (NCATS))
Hits are enriched below; roughly 17% of the tested compounds scored in any of these assays.
TDP1 inh: blocks human tyrosyl-DNA phosphodiesterase 1; Q9NUW8; recombinant TDP1, AlphaScreen DNA substrate cleavage; Potency, µM (highest dose often 130 µM), hits mostly inhibitors; 350,000 tested, 0.28% active; AID 485290; note: nearly all actives have a fitted effect of over 40% in size
Target sequence (Q9NUW8 whole entry, looked up): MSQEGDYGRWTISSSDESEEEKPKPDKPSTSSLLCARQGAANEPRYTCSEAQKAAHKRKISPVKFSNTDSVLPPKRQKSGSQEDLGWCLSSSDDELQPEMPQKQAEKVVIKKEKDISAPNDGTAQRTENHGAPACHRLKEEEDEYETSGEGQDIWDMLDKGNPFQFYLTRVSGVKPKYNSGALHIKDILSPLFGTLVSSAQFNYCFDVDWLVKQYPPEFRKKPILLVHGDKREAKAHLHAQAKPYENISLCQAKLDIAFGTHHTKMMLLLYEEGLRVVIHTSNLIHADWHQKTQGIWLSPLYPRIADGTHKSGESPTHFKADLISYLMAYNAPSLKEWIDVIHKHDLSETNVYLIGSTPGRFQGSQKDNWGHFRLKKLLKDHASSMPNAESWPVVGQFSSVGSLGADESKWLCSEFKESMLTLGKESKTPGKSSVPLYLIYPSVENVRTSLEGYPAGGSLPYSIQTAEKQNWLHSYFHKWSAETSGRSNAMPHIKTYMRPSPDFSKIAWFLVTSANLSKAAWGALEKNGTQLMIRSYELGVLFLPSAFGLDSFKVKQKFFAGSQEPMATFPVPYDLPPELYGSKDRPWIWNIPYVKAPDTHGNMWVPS
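Tdp1 1 nM final; 15 min RT w/ cpd; substrate 15 nM, 5 min; beads 10 ug/ml, 10 min; AlphaScreen read. Neg ctrl: no enzyme.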
TDP1 cell CPT: growth inhibition of DT40 Tdp1-/-;hTDP1 cells with camptothecin (screen for TDP1 inhibitors) | chicken DT40 Tdp1-/-;hTDP1 cells + 20 nM CPT, ATP luminescence, 48 h | Potency, µM (doses to about 46.2 µM), most hits filed as inhibitors | 420,000 tested, 12% active; note: nearly all actives have a fitted effect of over 55% in size
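Chicken DT40 Tdp1-/- cells complemented with human TDP1, 400 cells/well, exposed to compounds plus 20 nM camptothecin for at least 48 h at 37 C; viability read as ATP content by CellTiter-Glo luminescence.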
TDP1 cell noCPT: qHTS for Inhibitors of human tyrosyl-DNA phosphodiesterase 1 (TDP1): qHTS in cells in absence of CPT | DT40 Tdp1-/- hTDP1 cells, no CPT, ATP luminescence, 48 h | Potency, µM (highest dose often 46.2 µM), actives largely listed as inhibitors | 420,000 tested, 15% active; note: nearly all actives have a fitted effect of over 55% in size
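Chicken DT40 Tdp1-/- cells stably complemented with human TDP1 were seeded at 400 cells/well with DMSO in place of 20 nM camptothecin. After compound pinning, cells grew at least 48 hr at 37 °C; viability read by CellTiter-Glo luminescence.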
ClpP mod: qHTS Assay for Activators of ClpP; ATP-dependent Clp protease proteolytic subunit (Bacillus subtilis (strain 168)), P80244; purified B. subtilis ClpP, FRET peptide cleavage, 20 min; Potency, µM (doses to about 57.5 µM); 340,000 tested, 1.9% active; AID 651965, 2013; active = well fitted falling curve with a large enough effect; inconclusive = small, poorly fitted or top-dose-only effect; inactive = no such curve, though single readings can be large or run the other way; note: the source files actives as falling curves though it sought activators and does not explain the sign; nearly all actives have a fitted effect of over 65% in size
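Purified B. subtilis ClpP, 10 microg/mL final in Tris/HCl pH8 with KCl, BSA, glycerol and Tween-20, cleaved an Abz/nitrotyrosine-quenched decapeptide. Fluorescence (ex 320, em 430) was read at 0 and 20 min at room temperature. Delta was normalized to 5.8 microM ADEP and DMSO/no-enzyme controls.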
A number is an active result; 0 = inactive; ? = inconclusive; - = no result given; [ ] = remark or other dose. Unless noted, calls come from the whole dose curve; as a rule, active = well fitted curve in the direction sought with a large enough effect; inconclusive = small, poorly fitted or top-dose-only effect, or another doubt; inactive = no such curve, though single readings can be large; an effect the other way counts as inactive or inconclusive.

SMILES	TDP1 inh	TDP1 cell CPT	TDP1 cell noCPT	ClpP mod
Cc1cc(C)c2nc(N3CCCN(C(=O)c4cnccn4)CC3)c(C#N)cc2c1	0	23µM	16µM	0
CCC(C)Nc1nc(Cl)nc(N(C#N)CN2C(=O)c3ccccc3S2(=O)=O)n1 (stereo unspecified)	0	15µM	?	-
Cc1cc(C)nc(SCCCNCc2ccccc2)n1	0	0	0	0
CC(=O)c1ccc(NS(=O)(=O)c2c(C)nc3scc(C)n3c2=O)cc1	0[12.3 µM]	0	0	0
COc1cc(C(=O)Nc2cc(C)c(O)c(-c3nc4ccccc4s3)c2)cc(OC)c1OC	0	0	0	0
Cc1ccc(C(=O)Nc2ccc([N+](=O)[O-])cn2)o1	0	0	0	0
O=C(Nc1ccc2oc(-c3cccc4c(Br)cccc34)nc2c1)c1ccc(Br)cc1	0[12.3 µM]	0	0	0
Cc1nc2nc(NCc3cccs3)nn2c(C)c1Cl	0	0	0	12.6µM
O=[N+]([O-])c1nn(-c2ccc(Cl)cc2)n(O)c1=NCc1ccccc1	0	10.3µM	?	0
CCOC(=O)C1CCCN1C(=O)c1ccc(OC)c(Br)c1 (stereo unspecified)	0	0	0	0
COc1cccc(CN(C)C(=O)c2ccc(Cl)c(S(=O)(=O)N3CCCCCC3)c2)c1OC	-	?	?	0
CC[C@@H]1Cc2[nH][nH]c(=O)c2[C@H](c2ccc(Cl)cc2)O1	-	0	?	0
CC(C)C[C@@H](CN1CCC[C@H]1CN1C(=O)C(=O)NC[C@@H]1Cc1ccc(O)cc1)N1C[C@H](Cc2ccccc2)N(CCc2ccccc2)C(=O)C1=O	-	?	0	0
CCOC(=O)c1cnc(-n2cc(C)cn2)nc1Nc1ccccc1OCC	0	10µM	6.5µM	0
Cc1cc(C)c(Cn2c(=O)n(CCCCCC(=O)NCc3ccc4c(c3)OCO4)c(=O)c3sccc32)c(C)c1	0	?	?	0
Clc1ccc(CO/N=C2\CCCc3nonc32)cc1	0	?	?	0
C=C(C)COc1ccc(-c2nc(N)ncc2-c2ccc(Cl)cc2)c(O)c1	-	23.1µM	?	0
CCOC(=O)C1=C(C)Nc2ncnn2C1c1cccnc1 (stereo unspecified)	0	0	0	0
COc1cccc(/C=N/NC(=O)c2cnccn2)c1O	-	?	?	0
CC(C)Cn1c(N)c(C(=O)COC(=O)c2nccnc2N)c(=O)n(C)c1=O	0	0	0	0
Oc1ccccc1-c1n[nH]c(-c2ccccc2O)n1	-	3.66µM	5.17µM	?
Cc1nc2nc(COc3ccccc3)nn2c(C)c1Cl	0	0	0	14.1µM
O=C(CCCCn1c(=O)c2ccccc2n(CC(=O)Nc2ccc(F)cc2F)c1=O)NCCc1ccccc1	0	0	0	0
CCOC(=O)[C@]12CCC=C1N(Cc1ccco1)C(=O)[C@H](CC(=O)N1CCCCC1)C2	-	0	0	0
O=C(c1c(F)cccc1F)N1CCN(c2ccccc2F)CC1	0	0	0	0
SMILES	TDP1 inh	TDP1 cell CPT	TDP1 cell noCPT	ClpP mod
CC1(Cc2ccccc2OC(F)(F)F)C(=O)Nc2ccc(OC(F)(F)F)cc21 (stereo unspecified)	-	21µM	21µM	0
Cc1ccc(N(Cc2cc3ccc(C)cc3[nH]c2=O)C(=O)c2ccco2)c(C)c1	0	?	23µM	?
CCOC(=O)c1c(C)[nH]c(C(=O)COC(=O)c2cc(C)oc2C)c1C	0	?	0	0
CCCC1=Nc2cc(C(=O)NCCCOC(C)C)ccc2Sc2ccccc21	0	4.6µM	4.1µM	0
CCc1ccccc1OCC(=O)Nc1cccc(S(=O)(=O)NC2=NCCCCC2)c1	0	18.4µM	?	0
Clc1ccccc1OCCCOc1cccc2cccnc12	-	15µM	?	0
Cc1nc2ccn(Cc3cccnc3)c(=O)c2cc1C(=O)NCc1ccc(Cl)cc1	0	?	?	13µM
COc1ccccc1-[n+]1c(C)cc(/C=C2\Sc3ccccc3N2C)cc1C	0	0.065µM	0.021µM	0
CC(Sc1nnc(COc2ccc(Cl)cc2)o1)C(=O)Nc1ccc(N2CCOCC2)cc1 (stereo unspecified)	0	0	0	0
COc1ccc(C(=O)c2c(-c3cccc(C)c3)oc3ccc(N4CCOCC4)cc23)cn1	-	?	14.6µM	0
CC1Cc2cc(S(=O)(=O)CCC(=O)Nc3ccc(F)cc3Cl)ccc2N1C(=O)C1CC1 (stereo unspecified)	0	23µM	13µM	0
CC(C)(C)c1ccc(C(=O)N2CC(=O)Nc3ccc(F)cc3C2c2ccc(F)cc2)cc1 (stereo unspecified)	0	26µM	18µM	0
CC(CNC(=O)c1cnn(-c2ccc(F)cc2)c1-n1cccc1)c1ccccc1 (stereo unspecified)	0	-	-	0
NS(=O)(=O)c1ccc(CCNC(=O)C2CCN(S(=O)(=O)c3ccccc3)CC2)cc1	0	0	0	28µM
Cc1cc2cc(C(c3nnnn3C3CCCC3)N(Cc3cccnc3)Cc3ccco3)c(=O)[nH]c2cc1C (stereo unspecified)	0	?	?	?
O=C(Nc1ccccc1Cl)c1cc[n+]([O-])cc1	0	0	?	-
Cc1cc(C)c(S(=O)(=O)N2CCCC(C(=O)NC3CCCC3)C2)c(C)c1 (stereo unspecified)	0	?	20.6µM	-
N#CC(=Cc1ccnc2ccccc12)c1ccccc1	-	?	21µM	0
O=C(NC1CCCC1)C(c1ccsc1)N(Cc1ccccc1)C(=O)Cc1cccs1 (stereo unspecified)	0	18µM	13µM	0
NC(=O)c1c(NC(=O)C2c3ccccc3Oc3ccccc32)sc2c1CCCCC2	0	?	?	0
CCOC(=O)CSc1nc2ccccc2c(=O)n1CC1COc2ccccc2O1 (stereo unspecified)	0	?	18µM	0
COc1ccc(NC(=O)c2cc(C)nc3c2c(C)nn3-c2cccc(Cl)c2C)c(OC)c1	0	0	0	0
COc1ccc(C2CC(c3cccs3)=NN2S(=O)(=O)c2ccc(C)cc2)cc1 (stereo unspecified)	-	23µM	23µM	0
COc1cccc(NC(=O)c2cn(C3CCCCC3)c(=O)c3c2c2ccccc2n3C)c1	0	0	?	32µM
Cc1ccc(S(=O)(=O)NC(C)CCc2ccccc2)cc1C(N)=O (stereo unspecified)	0	?	18µM	0
SMILES	TDP1 inh	TDP1 cell CPT	TDP1 cell noCPT	ClpP mod
COc1cc(/C=C/C=C2/CC/C(=C/C=C/c3ccc(O)c(OC)c3)C2=O)ccc1O	-	2.31µM	2.59µM	0
O=C(c1ccccc1)n1nc(-c2ccc(Cl)cc2)nc1NCc1ccco1	0	-	-	0
Cc1ccc(C)c(OCC(=O)Nc2c(C)n(C)n(-c3ccccc3)c2=O)c1	0	0	0	0
O=C1/C(=C/c2ccccc2)Nc2ccccc21	0	0	0	0
C[C@H](NC(=O)c1nc[nH]c1C(=O)N[C@@H](CCCCNC(=O)OC(C)(C)C)C(=O)OC(C)(C)C)c1ccccc1	0	?	23µM	0
O=C(CSc1nnc(SCc2ccccc2)s1)N/N=C/C=C\c1ccco1	?	?	?	0
